Here are results for eight molecules from PubChem BioAssay (Tox21).

Experiment [1] is described as follows: Nuclear factor erythroid 2-related factor 2/antioxidant responsive element (Nrf2/ARE) small molecule agonists: luciferase reporter gene qHTS assay in human keratinocytes (AID 1919969). Further: nearly all actives have a fitted effect of over 35% in size. Further: potency means the concentration at half of the fitted maximal effect. Background: Reporter assays use an easily measured gene product as a stand-in for the process of interest.
Experiment [2] concerns the target Gonadotropin-releasing hormone receptor (Homo sapiens) (UniProt P30968). The experiment in a line: Human gonadotropin-releasing hormone receptor (GnRHR) small molecule agonists, calcium flux assay in GnRHR-HEK293 cells (AID 1920063). Further: nearly all actives have a fitted effect of over 35% in size. Further: potency means the concentration at half of the fitted maximal effect. In outline:
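Fluorescence kinetics (480 nm excitation, 540 nm emission; 3 min, 1 s steps) report calcium mobilisation in human GnRHR-HEK293 cells in agonist mode. Dye incubation: 1 h, 37 C.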
A general note: Calcium assays in cells follow changes in intracellular calcium, usually with a dye or a luminescent sensor.

The target in experiment [3] is KiSS-1 receptor (Homo sapiens) (UniProt Q969F8). Put plainly: Human kisspeptin (KISS1R) small molecule agonists, calcium flux assay in KISS1R-HEK293 cells (AID 1920064; active means well fitted activation curve with a large enough effect in the repeat runs; further: potency means the concentration at half of the fitted maximal effect). In outline: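 Measures KISS1R agonism through calcium-sensitive dye fluorescence in stably transfected HEK293 cells, read for 3 min after pin-tool compound delivery; 15-point titrations in triplicate.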

The nature of experiment [4]: G protein-coupled receptor (GPCR) small molecule agonists, calcium flux assay: HEK293 wild type cell line counter screen (AID 1920065). Further: potency means the concentration at half of the fitted maximal effect. In outline: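 Readout: fluorescence at 480 nm excitation/540 nm emission, sampled at 1 s intervals for 3 min. Cells had been cultured 18 h, then dye-loaded 1 h at 37 C before compound or ATP addition.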
A short description of experiment [5]: p53 small molecule agonists, cell-based qHTS assay with human liver microsomes: qHTS cell viability counter screen (AID 1963579). Further: nearly all actives have a fitted effect of over 45% in size. Further: potency means the concentration at half of the fitted maximal effect. In outline:
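p53RE-bla cells (4,000/well) were pre-incubated 5 h at 37 C, then given compounds in DMSO plus human liver microsomes (0.5 mg/mL final) and NADPH (0.5 mg/mL final) for 16 h at 37 C. Viability was read by CellTiter-Glo luminescence.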

Experiment [6] is described as follows: p53 small molecule agonists, cell-based qHTS assay with rat liver microsomes: qHTS cell viability counter screen (AID 1963580). Further: nearly all actives have a fitted effect of over 45% in size. In outline: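 Intracellular ATP, by CellTiter-Glo luminescence, defines viability. HCT-116 p53RE-bla cells, 4,000 per well, were compound-treated in the presence of rat liver microsomes and NADPH for 16 h at 37 C.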
A short description of experiment [7]: p53 small molecule agonists, cell-based qHTS assay: qHTS cell viability counter screen (AID 1963581). Further: nearly all actives have a fitted effect of over 45% in size. In outline: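 In the same plates used for the p53 bla reporter, HCT-116 cells given compounds for 16 h at 37 C received CellTiter-Glo; luminescence was recorded 30 min later at room temperature.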
Background: qHTS replaces the single test concentration by a dilution series.

Experiment [8] is described as follows: p53 small molecule agonists, cell-based qHTS assay (AID 1963582; active means well fitted activation curve with a large enough effect in the signal ratio in the repeat runs, not every such curve was filed as active; the % refers to the signal ratio). In outline:
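Compounds are pin-transferred in DMSO onto p53RE-bla cells and incubated 16 h at 37 C. The B/G FRET beta-lactamase substrate is then applied for 2 h at RT and fluorescence recorded.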

In experiment [9] the target is 5-hydroxytryptamine receptor 2A (Homo sapiens) (UniProt P28223). The experiment in a line: 5-hydroxytryptamine receptor 2A (HTR2A) small molecule antagonists, cell-based qHTS assay (AID 1963586). Further: nearly all actives have a fitted effect of over 45% in size. Further: potency means the concentration at half of the fitted maximal effect. In outline: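 Antagonist-mode intracellular calcium assay: DOI (4 nM) added after 5 min compound pre-incubation at room temperature to dye-loaded HTR2A-CHO cells. Fluorescence followed for 3 min, sampled every second.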

Experiment [10] has the same target. Put plainly: 5-hydroxytryptamine receptor 2A (HTR2A) small molecule agonists, cell-based qHTS assay (AID 1963587). Further: nearly all actives have a fitted effect of over 30% in size. Further: potency means the concentration at half of the fitted maximal effect. In outline:
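Kinetic calcium-flux fluorescence (2 min, 1 sec intervals) after compound addition in agonist mode. HTR2A-CHO cells were cultured 18 h, then dye-loaded 1 h at 37 C.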

The target in experiment [11] is Muscarinic acetylcholine receptor M1 (Homo sapiens) (UniProt P11229). Put plainly: Cholinergic receptor muscarinic 1 (CHRM1) small molecule agonists, cell-based qHTS assay (AID 1963589). Further: nearly all actives have a fitted effect of over 35% in size. Further: potency means the concentration at half of the fitted maximal effect. In outline: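 Each compound was tested at 15 concentrations across three independent runs on dye-loaded CHO cells stably expressing human CHRM1, reading intracellular calcium fluorescence kinetically at 1 sec intervals.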

Experiment [12] concerns the target D(2) dopamine receptor (Homo sapiens) (UniProt P14416). Put plainly: Dopamine D2 receptor (DRD2) small molecule agonists, cell-based qHTS assay (AID 1963594). Further: nearly all actives have a fitted effect of over 35% in size. In outline: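 cAMP accumulation in DRD2-HEK293 cells measured by HTRF after 1 h detection; compounds added 10 min before NKH477 (200nM […]) forskolin-analogue stimulation, 30 min at room temperature, with Ro20-1724 present at 0.1 mM final.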

For experiment [13] the target is unchanged. The experiment in a line: Dopamine D2 receptor (DRD2) small molecule antagonists, cell-based qHTS assay (AID 1963595; active means well fitted inhibition curve with a large enough effect in the signal ratio in the repeat runs, with a control signal flat; the % refers to the signal ratio; further: potency means the concentration at half of the fitted maximal effect). In outline: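 HEK293 cells stably expressing DRD2, preincubated with 0.1 mM Ro20-1724 and compounds 10 min, were stimulated with 200 nM NKH477 plus 12 nM quinpirole for 30 min at room temperature; cAMP measured by HTRF (665/620 nm).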

Experiment [14] is described as follows: p53 small molecule agonists, cell-based qHTS assay with rat liver microsomes (AID 1963578). In outline:
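p53RE-bla cells were exposed to compounds together with rat liver microsomes (0.5 mg/mL final) and NADPH (0.5 mg/mL final) for 16 h at 37 C, then read by LiveBLAzer beta-lactamase fluorescence after 2 h at room temperature.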

Experiment [15] deals with Muscarinic acetylcholine receptor M1 (Homo sapiens) (UniProt P11229). Put plainly: Cholinergic receptor muscarinic 1 (CHRM1) small molecule antagonists, cell-based qHTS assay (AID 1963588). Further: nearly all actives have a fitted effect of over 40% in size. In outline: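 CHRM1-CHO calcium-flux assay, antagonist mode. Cells were seeded 18 h, dye-loaded 1 h at 37 C and given compound for 5 min at RT, then acetylcholine was added at 50nM. FDSS fluorescence was read 3 min; 15 concentrations, three runs.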

Experiment [16] in a line: cAMP Responsive Elements (CRE) small molecule agonists, cell-based qHTS assay (AID 1963590). In outline:
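Cell line: CRE-bla HEK 293T; medium DMEM/10% dialyzed FBS/0.1 mM NEAA/1 mM pyruvate/25 mM HEPES; 3 h compound exposure; beta-lactamase FRET readout after 2 h substrate loading at RT.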

Experiment [17] can be described thus: cAMP Responsive Elements (CRE) small molecule antagonists, cell-based qHTS assay (AID 1963591; active means well fitted inhibition curve with a large enough effect in the signal ratio in the repeat runs, not every such curve was filed as active; the % refers to the signal ratio; further: potency means the concentration at half of the fitted maximal effect). In outline: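 Inhibition of NKH477-driven (0.25 uM final) CRE-beta-lactamase signal in HEK293T cells, 3 h compound exposure at 37 °C, detected by FRET substrate fluorescence.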
Experiment [18] addresses Beta-2 adrenergic receptor (Homo sapiens) (UniProt P07550). Put plainly: Adrenergic beta2 receptor (ADRB2) small molecule antagonists, cell-based qHTS assay (AID 1963592). Further: nearly all actives have a fitted effect of over 50% in size. Further: potency means the concentration at half of the fitted maximal effect. In outline: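 Cells (CHO, stable ADRB2 overexpression) incubated 18-20hr at 37C; compounds added from DMSO; agonist mix (1nM isoproterenol, 100uM IBMX, 25uM Ro-20-1724) added; 0.5hr RT; d2-cAMP and anti-cAMP-cryptate added; 1hr RT; 665/615 nm read.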

Experiment [19] has the same target. Put plainly: Adrenergic beta2 receptor (ADRB2) small molecule agonists, cell-based qHTS assay (AID 1963593).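 Further: CHO cells stably overexpressing human ADRB2.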 In outline:
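CHO cells stably over-expressing ADRB2 were plated overnight at 37C, then dosed with compounds plus a stimulation mix containing 100uM IBMX and 25uM Ro-20-1724 for 0.5hr at room temperature. cAMP was measured by HTRF competition, 1hr.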

Results filed as inconclusive are left out. The source made the active and inactive calls. Unless noted, the call rests on the fitted dose curve.

Sequence of 5-hydroxytryptamine receptor 2A (Homo sapiens) (P28223 whole entry, looked up): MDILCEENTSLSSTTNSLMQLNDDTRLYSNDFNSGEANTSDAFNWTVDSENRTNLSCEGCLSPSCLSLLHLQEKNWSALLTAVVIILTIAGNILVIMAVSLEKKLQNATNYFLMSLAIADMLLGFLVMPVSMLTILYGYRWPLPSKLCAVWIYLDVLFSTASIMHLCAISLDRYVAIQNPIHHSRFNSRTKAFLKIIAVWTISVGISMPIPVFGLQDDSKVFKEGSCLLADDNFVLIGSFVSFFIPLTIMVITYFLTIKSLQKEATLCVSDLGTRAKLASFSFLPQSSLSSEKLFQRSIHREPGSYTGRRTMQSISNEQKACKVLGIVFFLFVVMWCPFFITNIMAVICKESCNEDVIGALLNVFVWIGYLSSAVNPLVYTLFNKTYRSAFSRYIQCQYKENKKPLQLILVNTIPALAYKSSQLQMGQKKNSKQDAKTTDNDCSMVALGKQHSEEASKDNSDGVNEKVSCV
Sequence of Beta-2 adrenergic receptor (Homo sapiens) (P07550 whole entry, looked up): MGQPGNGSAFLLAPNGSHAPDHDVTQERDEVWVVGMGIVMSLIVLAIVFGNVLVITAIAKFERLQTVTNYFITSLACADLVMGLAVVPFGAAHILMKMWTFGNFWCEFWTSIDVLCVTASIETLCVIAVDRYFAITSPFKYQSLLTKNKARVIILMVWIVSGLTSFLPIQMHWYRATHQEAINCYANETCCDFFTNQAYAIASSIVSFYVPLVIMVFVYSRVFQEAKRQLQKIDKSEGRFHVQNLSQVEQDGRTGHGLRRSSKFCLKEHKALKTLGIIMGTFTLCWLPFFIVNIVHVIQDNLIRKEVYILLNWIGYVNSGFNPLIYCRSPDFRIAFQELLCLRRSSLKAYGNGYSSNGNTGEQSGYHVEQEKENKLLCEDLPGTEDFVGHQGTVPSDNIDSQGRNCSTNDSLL
Sequence of Muscarinic acetylcholine receptor M1 (Homo sapiens) (P11229 whole entry, looked up): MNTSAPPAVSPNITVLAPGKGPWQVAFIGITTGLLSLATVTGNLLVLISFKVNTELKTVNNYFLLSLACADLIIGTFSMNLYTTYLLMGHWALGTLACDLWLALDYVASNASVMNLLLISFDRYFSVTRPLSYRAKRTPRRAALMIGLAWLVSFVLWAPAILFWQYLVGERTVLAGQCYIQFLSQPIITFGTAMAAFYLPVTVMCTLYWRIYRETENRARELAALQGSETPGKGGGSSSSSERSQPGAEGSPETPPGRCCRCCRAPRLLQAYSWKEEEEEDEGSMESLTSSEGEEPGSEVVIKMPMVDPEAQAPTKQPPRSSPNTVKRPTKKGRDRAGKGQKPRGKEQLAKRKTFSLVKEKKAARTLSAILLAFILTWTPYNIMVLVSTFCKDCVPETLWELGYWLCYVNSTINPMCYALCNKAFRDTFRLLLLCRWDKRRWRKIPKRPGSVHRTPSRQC
Sequence of KiSS-1 receptor (Homo sapiens) (Q969F8 whole entry, looked up): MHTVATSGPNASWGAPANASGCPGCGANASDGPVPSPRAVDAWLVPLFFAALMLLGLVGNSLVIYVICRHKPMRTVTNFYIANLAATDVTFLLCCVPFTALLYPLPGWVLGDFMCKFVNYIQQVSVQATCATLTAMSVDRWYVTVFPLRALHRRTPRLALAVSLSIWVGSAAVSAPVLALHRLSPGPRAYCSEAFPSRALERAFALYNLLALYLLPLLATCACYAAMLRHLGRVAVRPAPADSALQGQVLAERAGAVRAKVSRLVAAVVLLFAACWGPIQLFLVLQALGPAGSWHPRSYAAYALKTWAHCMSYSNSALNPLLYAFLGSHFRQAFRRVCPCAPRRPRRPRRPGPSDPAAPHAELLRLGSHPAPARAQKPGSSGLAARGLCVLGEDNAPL
Sequence of D(2) dopamine receptor (Homo sapiens) (P14416 whole entry, looked up): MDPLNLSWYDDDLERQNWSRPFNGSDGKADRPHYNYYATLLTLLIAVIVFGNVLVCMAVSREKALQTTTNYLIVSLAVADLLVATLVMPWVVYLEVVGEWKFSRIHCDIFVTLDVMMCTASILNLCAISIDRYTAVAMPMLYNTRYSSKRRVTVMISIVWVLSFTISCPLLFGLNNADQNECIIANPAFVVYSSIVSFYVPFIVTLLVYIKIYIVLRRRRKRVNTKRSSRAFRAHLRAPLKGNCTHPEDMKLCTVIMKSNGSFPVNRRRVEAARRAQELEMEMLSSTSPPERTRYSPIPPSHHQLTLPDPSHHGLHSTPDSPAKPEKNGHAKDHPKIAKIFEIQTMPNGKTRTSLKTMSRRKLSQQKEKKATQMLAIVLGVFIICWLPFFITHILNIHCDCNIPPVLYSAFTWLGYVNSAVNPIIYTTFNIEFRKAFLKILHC
Sequence of Gonadotropin-releasing hormone receptor (Homo sapiens) (P30968 whole entry, looked up): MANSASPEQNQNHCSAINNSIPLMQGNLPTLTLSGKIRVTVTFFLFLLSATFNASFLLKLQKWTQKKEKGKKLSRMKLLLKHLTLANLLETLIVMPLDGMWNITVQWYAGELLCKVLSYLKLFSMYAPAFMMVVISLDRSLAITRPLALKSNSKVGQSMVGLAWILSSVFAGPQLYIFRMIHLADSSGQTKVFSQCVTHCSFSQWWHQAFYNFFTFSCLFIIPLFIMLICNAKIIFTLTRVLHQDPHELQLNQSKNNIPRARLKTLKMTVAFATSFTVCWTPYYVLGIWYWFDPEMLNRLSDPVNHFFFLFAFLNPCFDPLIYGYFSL

As for `CC(=O)c1ccc2c(c1)N(CCCN1CCC(CCO)CC1)c1ccccc1S2`, the Potency entry in experiment [1], in [2], in [3], in experiment [4], in [5] and in experiment [6] was “inactive” each time. Besides, the Potency entry in experiment [7], in experiment [8], in [10], in experiment [11] and in experiment [12] was “inactive” throughout. The Potency is 0.326 µM (active) in experiment [9] and 0.0168 µM (active) in [13].

With `CC(=O)/C=C/C=C1/C2CCC(C2)C1(C)C` (stereo unspecified), the Potency result in experiment [1], in experiment [2], in [3], in [4], in [14] and in experiment [5] was “inactive” throughout. In addition, the Potency entry in [7], in [8], in [10], in [15], in experiment [11] and in experiment [16] was “inactive” in each case. Moreover, the Potency entry in [17], in experiment [18], in experiment [12] and in experiment [13] was “inactive” in each case.

Consider `CCN(CC)CCNc1ccc(CO)c2sc3ccccc3c(=O)c12`, for which the Potency in [1] was 11.9 µM (active); in [17], 26.6 µM (active); in experiment [18], 16.8 µM (active). Further, the Potency entry in [2], in [3], in [4], in experiment [14], in experiment [5] and in [6] was “inactive” in each case. For the same molecule, the Potency entry in [9], in [11], in experiment [16] and in [13] was “inactive” in each case.

`C=CC(=O)OCC1CC2CC1C1CCC(COC(=O)C=C)C21` (stereo unspecified): the Potency in experiment [1] is 24.3 µM (active); in [5] it was 40.8 µM (active). Moreover, the Potency result in experiment [2], in experiment [3], in [4], in experiment [14], in [6] and in [10] was “inactive” each time. Moreover, the Potency result in experiment [15], in [11], in experiment [18], in [19], in [12] and in [13] was “inactive” in each case.

On to `CCn1ccc(NS(=O)(=O)c2ccc(N)cc2)nc1=O`, for which the Potency entry in [1], in experiment [2], in experiment [3], in experiment [4], in experiment [14] and in experiment [6] was “inactive” throughout. In addition, the Potency result in experiment [7], in experiment [8], in experiment [10], in experiment [15], in [11] and in experiment [16] was “inactive” in each case. In addition, the Potency result in experiment [17], in experiment [18] and in experiment [13] was “inactive” throughout.

For the molecule `O=[N+]([O-])c1cc(N(CCO)CCO)ccc1NCCO`, the Potency entry in experiment [1], in experiment [2], in experiment [3], in experiment [4], in experiment [5] and in experiment [6] was “inactive” throughout. For the same molecule, the Potency entry in [7], in experiment [9], in experiment [10], in experiment [11], in experiment [16] and in experiment [17] was “inactive” throughout.

As for `C[C@H]1[C@@H](c2ccccc2)NC(=O)N1C`, the Potency result in [1], in [2], in experiment [3], in experiment [4], in experiment [5] and in experiment [6] was “inactive” each time. The Potency result in [7], in experiment [9], in experiment [10], in experiment [15], in [11] and in experiment [16] was “inactive” in each case. Further, the Potency entry in [17], in experiment [18] and in experiment [12] was “inactive” in each case.

For the molecule `O=C1OC2(c3ccc(O)cc3Oc3cc(O)ccc32)c2ccc(N=C=S)cc21`, the Potency entry in [1], in experiment [5], in experiment [6], in [7], in experiment [8] and in [15] was “inactive” throughout. For the same molecule, the Potency result in experiment [17] and in [19] was “inactive” throughout. For the same molecule, the Potency is 14.1 µM (active) in [2]; 44.4 µM (active) in [3]; 39.6 µM (active) in experiment [4]; 17.7 µM (active) in experiment [10]; 22.3 µM (active) in experiment [11].
